{"source": "PubChem BioAssay AID933", "about": "(National Center for Advancing Translational Sciences (NCATS), 2007)", "note": "Results filed as inconclusive are left out. A call without a number means that no potency is given here. Unmarked numbers belong to inactive results. The source made the active and inactive calls. Calls follow the shape of the dose curve; as a rule, active = well fitted activation curve with a large enough effect in the signal ratio, with a control signal flat; inconclusive = small, poorly fitted or top-dose-only effect, or a change in a side signal; inactive = flat fitted curve, though single readings scatter; the % refers to the signal ratio. Potency is read from the fitted curve at half-maximal effect."}
{"target": "Thyrotropin receptor (Homo sapiens) (UniProt P16473)", "sequence (P16473 whole entry, looked up)": "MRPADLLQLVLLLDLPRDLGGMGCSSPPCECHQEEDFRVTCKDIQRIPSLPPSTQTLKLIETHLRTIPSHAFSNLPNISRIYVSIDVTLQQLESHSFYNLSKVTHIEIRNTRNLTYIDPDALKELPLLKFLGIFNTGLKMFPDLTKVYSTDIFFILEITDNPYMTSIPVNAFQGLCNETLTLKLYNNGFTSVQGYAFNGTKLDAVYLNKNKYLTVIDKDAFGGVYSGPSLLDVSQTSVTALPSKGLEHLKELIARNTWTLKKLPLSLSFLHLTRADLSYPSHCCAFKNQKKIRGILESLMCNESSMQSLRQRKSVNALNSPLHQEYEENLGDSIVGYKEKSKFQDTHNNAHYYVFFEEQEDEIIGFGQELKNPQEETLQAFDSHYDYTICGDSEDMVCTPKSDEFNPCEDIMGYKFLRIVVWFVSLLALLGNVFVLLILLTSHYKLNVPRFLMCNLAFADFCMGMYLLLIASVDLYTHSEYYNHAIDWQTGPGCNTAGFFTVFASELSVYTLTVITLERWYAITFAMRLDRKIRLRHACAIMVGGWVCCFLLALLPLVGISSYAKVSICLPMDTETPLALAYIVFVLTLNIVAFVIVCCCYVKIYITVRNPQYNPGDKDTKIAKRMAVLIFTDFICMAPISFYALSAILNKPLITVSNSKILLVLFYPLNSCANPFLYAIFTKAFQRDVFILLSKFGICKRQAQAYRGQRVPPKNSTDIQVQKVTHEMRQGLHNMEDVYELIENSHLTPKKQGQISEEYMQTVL", "experiment": "Secondary Concentration-Response Assay for Agonists of the Thyroid Stimulating Hormone Receptor: HTRF Activity Detection", "conditions": "HEK293-TSHR cells, cAMP HTRF ratio, 30 min; series mostly up to 91.7 µM", "summary_of_the_method": "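cAMP accumulation was detected by antibody-based HTRF, excitation 330 nm, emissions 615 and 660 nm. Compounds acted for 30 min at room temperature on stably TSHR-transfected HEK 293 cells, with phosphodiesterase inhibitor RO 20-1724 (100 uM) in the medium.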"}
{"smiles": "CCOC(=O)C1C(=O)Nc2nc(C)nn2C1c1ccccc1", "note": "(configuration not stated)", "activation": "2.16% [at 0.00035 µM]"}
{"smiles": "CCCN1C(=O)c2ccccc2NC1c1cc(OC)c(OC)c(OC)c1", "note": "(configuration not stated)", "Potency": "inactive"}
{"smiles": "COc1ccc(CN(Cc2ccccc2)C(=O)c2ccc(OC)cc2O)cc1", "Potency": "31.6 µM (active)"}
{"smiles": "COc1ccc(-c2nc3cccc(OC)c3c(=O)n2Cc2ccccc2)cc1COc1ccc(NC(C)=O)cc1", "Potency": "inactive"}
{"smiles": "CCN(CC)CCN1C(=O)c2ccccc2NC1c1ccc(F)cc1", "note": "(configuration not stated)", "Potency": "inactive"}
{"smiles": "COc1ccc(-c2nc3ccccc3c(=O)n2Cc2ccccc2)cc1OCc1ccc(NC(C)=O)cc1", "Potency": "inactive"}
{"smiles": "O=C(c1ccccc1O)N(Cc1ccccc1)Cc1cccs1", "Potency": "inactive"}
{"smiles": "COc1ccc(C2Nc3ccccc3C(=O)N2c2cccc3ccccc23)cc1COc1c(C)cccc1C", "note": "(configuration not stated)", "Potency": "inactive"}
{"smiles": "COc1ccc(C2Nc3ccccc3C(=O)N2Cc2ccccc2)cc1COc1ccccn1", "note": "(configuration not stated)", "Potency": "inactive"}
{"smiles": "COc1cc(C2Nc3ccccc3C(=O)N2c2ccccc2)ccc1O", "note": "(configuration not stated)", "Potency": "inactive"}
{"smiles": "Oc1ccccc1-c1cc(C(F)(F)C(F)F)nc(-c2ccccc2)n1", "activation": "0.7% [at 0.00035 µM]"}
{"smiles": "COc1ccc(C2Nc3ccccc3C(=O)N2Cc2ccco2)cc1COc1ccc([N+](=O)[O-])cc1", "note": "(configuration not stated)", "Potency": "inactive"}
{"smiles": "COc1ccc(CNCc2ccccc2)cc1COc1ccc(NC(C)=O)cc1", "Potency": "inactive"}
{"smiles": "COc1ccc(C2Nc3ccccc3C(=O)N2CCc2ccc(Cl)cc2Cl)cc1COc1ccc(NC(C)=O)cc1", "note": "(configuration not stated)", "Potency": "inactive"}
{"smiles": "Cc1occc1-c1nnc(SCC(=O)Nc2ccccc2)n1C(C)c1ccccc1", "note": "(configuration not stated)", "activation": "0.0209% [at 0.00035 µM]"}
{"smiles": "O=C(c1ccccc1O)N(Cc1ccco1)Cc1ccco1", "Potency": "inactive"}
{"smiles": "CCOC(=O)COc1ccccc1C1Nc2ccccc2C(=O)N1c1cccc(Cl)c1", "note": "(configuration not stated)", "Potency": "inactive"}
{"smiles": "CCOc1ccc(S(=O)(=O)NCc2ccccc2Cl)cc1C(N)=O", "Potency": "inactive"}
{"smiles": "COc1cccc(OCc2cc(C3Nc4ccccc4C(=O)N3Cc3ccco3)ccc2OC)c1", "note": "(configuration not stated)", "Potency": "inactive"}
{"smiles": "COc1ccc(C2Nc3ccccc3C(=O)N2C2CCCC2)cc1COc1ccc(NC(C)=O)cc1", "note": "(configuration not stated)", "Potency": "inactive"}
{"smiles": "COCCNC(=O)C(c1ccc(C)o1)N(C(=O)c1snc(C(N)=O)c1N)c1ccc(C)cc1", "note": "(configuration not stated)", "activation": "-0.472% [at 0.00035 µM]"}
{"smiles": "O=C(c1cc(Br)ccc1O)N(Cc1ccco1)Cc1cccs1", "Potency": "inactive"}
